# Source: PubChem BioAssay
# ADAM10 inh: human ADAM10 inhibitors, primary screen, biochemical, QFRET, HTS | Disintegrin and metalloproteinase domain-containing protein 10 (Homo sapiens), O14672 | recombinant ADAM10, EDANS/DABCYL FRET peptide cleavage, 3 h | inhibition, % at 7 µM | actives 0.62% (n = 370,000) | AID 720582, 2013;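 active = inhibition above a per-campaign cutoff equal to the mean of compounds falling between control-based bounds plus 3 SD, cut at about 20% in these data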;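 note: 0% = DMSO wells while the 100% control is not disclosed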
# sPLA2-III inh: human group III sPLA2 inhibitors, primary screen, biochemical, QFRET, BODIPY PC-A2 liposome substrate | Group 3 secretory phospholipase A2 (Homo sapiens), Q9NZ20 | QFRET BODIPY PC-A2 liposome hydrolysis, fluorescence | inhibition, % at 12.2 µM | actives 0.56% (n = 370,000) | AID 743126, 2013;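 active = inhibition above mean plus 3 SD of compounds lying within the high and low control bounds, cut at about 19% in these data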;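 note: 0% = median of test compound wells and 100% = no enzyme DMSO wells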
# Target sequence (Q9NZ20 whole entry, looked up): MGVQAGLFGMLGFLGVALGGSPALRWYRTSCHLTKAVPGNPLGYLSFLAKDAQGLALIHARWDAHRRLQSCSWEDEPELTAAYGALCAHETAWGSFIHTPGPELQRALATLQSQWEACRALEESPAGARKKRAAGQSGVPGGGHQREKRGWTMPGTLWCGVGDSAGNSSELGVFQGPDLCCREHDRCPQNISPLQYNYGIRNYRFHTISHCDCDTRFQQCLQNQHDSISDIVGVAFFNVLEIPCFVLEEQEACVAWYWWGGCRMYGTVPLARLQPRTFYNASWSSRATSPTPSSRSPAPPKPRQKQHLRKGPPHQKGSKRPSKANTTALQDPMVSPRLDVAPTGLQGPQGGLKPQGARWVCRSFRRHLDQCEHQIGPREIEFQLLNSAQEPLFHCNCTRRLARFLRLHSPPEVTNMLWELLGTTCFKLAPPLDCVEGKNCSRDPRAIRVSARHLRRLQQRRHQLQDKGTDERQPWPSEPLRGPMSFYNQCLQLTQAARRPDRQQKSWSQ
# ADAM17 inh: ADAM17 inhibitors, primary screen, biochemical, QFRET | Disintegrin and metalloproteinase domain-containing protein 17 (Homo sapiens), P78536 | recombinant ADAM17, EDANS/DABCYL FRET peptide cleavage | inhibition, % at 6.95 µM | actives 0.83% (n = 370,000) | AID 720648, 2013;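 active = inhibition above the mean of compounds lying between control limits plus 3 SD, set per campaign, cut at about 8.5% in these data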;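 note: 0% = DMSO-only wells as the low control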
# proKLK7 act: proKLK7 zymogen activators, primary screen, biochemical, fluorescence intensity; Kallikrein-7 (Homo sapiens), P49862; purified proKLK7, EDANS-DABCYL substrate fluorescence; 100% is mature enzyme control, 0% vehicle; activation, % at 7 µM; actives 0.9% (n = 370,000);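 active = activation above the mean of all tested compounds plus 3 SD, computed per campaign excluding outliers beyond control limits, cut at about 13% in these data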
# PLC-beta3 inh: human PLC-beta3 inhibitors, primary screen, biochemical, fluorescence | 1-phosphatidylinositol 4,5-bisphosphate phosphodiesterase beta-3 (Homo sapiens), Q01970 | Purified PLC-beta3, fluorogenic substrate | inhibition, % at 12.2 µM | actives 0.18% (n = 370,000) | AID 720704, 2013; in the data active = inhibition above about 11%;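 note: 0% = median of compound wells on plate and 100% = full blocker control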
# PLC-gamma1 inh: PLC-gamma1 enzyme inhibitors, primary screen, biochemical, fluorescence, purified enzyme | 1-phosphatidylinositol 4,5-bisphosphate phosphodiesterase gamma-1 (Homo sapiens), P19174 | fluorogenic substrate | inhibition, % at 12.2 µM | actives 0.84% (n = 370,000) | AID 720700, 2013
# ADAM10 counter: ADAM10 inhibitors, counter-screen for ADAM17 exosite inhibitor project, biochemical, FRET, human ADAM10; shares compounds with ADAM17 inh; recombinant ADAM10, EDANS/DABCYL FRET peptide cleavage, 3 h; inhibition, % at 6.95 µM; actives 47% (n = 2,900); AID 743256, 2014;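 active = mean inhibition over the triplicate runs exceeds the activity threshold set in the earlier primary screen, cut at about 20% in these data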;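 note: 0% = DMSO wells and 100% = marimastat wells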
# ADAM17 confirm: ADAM17 inhibitors, hit retest, confirmation, biochemical, QFRET peptide cleavage; shares compounds with ADAM17 inh; recombinant ADAM17, EDANS/DABCYL QFRET peptide cleavage; inhibition, % at 6.95 µM; actives 65% (n = 2,900);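 active = mean inhibition across replicates above the hit cutoff set in the primary screen, cut at about 8.5% in these data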;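 note: 0% = DMSO wells and 100% = marimastat wells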
# PLCgamma1 ctr: PLC-gamma1 enzyme inhibitors, counter-screen for PLC-beta3 inhibitor project, biochemical, fluorescence | shares compounds with PLC-gamma1 inh | purified PLC-gamma1, fluorogenic substrate | inhibition, % at 12.3 µM | actives 3.1% (n = 3,300)
# PLCb3 confirm: PLC-beta3 inhibitor confirmation, biochemical, fluorescence, purified enzyme | AID 743261, 2014 | actives 1% (n = 3,300) | fluorogenic substrate fluorescence | inhibition, % at 12.3 µM | shares compounds with PLC-gamma1 inh; in the data active = inhibition above about 11%
# * = called active by the depositor; / = no result shown. Most compounds without a hit are left out; they make up all but 3.4% or so of the library. Cut-off read from the data, not from the text of the source, unless noted: active = inhibition above about 9.5%; inactive = the rest.
SMILES,ADAM10 inh,sPLA2-III inh,ADAM17 inh,proKLK7 act,PLC-beta3 inh,PLC-gamma1 inh,ADAM10 counter,ADAM17 confirm,PLCgamma1 ctr,PLCb3 confirm
CCOC(=O)[C@@]12CCCC3=C1N(CCC3)C(=O)[C@H]2CC(=O)NCC1CCCCC1,-9.2,12.0,-3.5,-0.4,-4.9,1.4,/,/,/,/
COc1c(OC(C)=O)ccc(/C=C/c2ccc3ccccc3n2)c1[N+](=O)[O-],17.2,-10.4,17.4*,0.0,6.2,14.5*,24.6*,13.8*,0.7,-21.1
CC(Oc1ccc(Cl)cc1Cl)C(=O)Nc1ccc(O)cc1 (configuration not stated),5.5,-24.9,8.8*,-0.2,5.4,15.9*,5.0,6.1,-8.1,-5.8
O=C(N/N=C/c1cccnc1)c1ccc([N+](=O)[O-])cc1,13.9,12.2,8.9*,-0.1,4.9,15.6*,11.7,9.0*,-2.0,2.0
O=C(NCCOCC(F)(F)C(F)F)c1cc(F)c(F)cc1Cl,8.7,12.3,8.7*,-0.1,1.6,15.1*,-7.4,1.5,-2.7,-5.1
COC(=O)[C@@H](NC(=O)/C=C/c1ccc(OC)cc1)C(C)C,-8.2,0.1,-1.2,-0.6,0.1,-0.2,/,/,/,/
O=S(=O)(c1ccc(Cl)s1)N1CCC(c2cn3ccccc3n2)CC1,-159.5,-10.5,-51.3,-2.0,-98.8,-77.0,/,/,/,/
CC1CCCN(c2nc(NCc3ccco3)nc(N)c2[N+](=O)[O-])C1 (configuration not stated),18.0,-35.6,9.7*,-0.2,2.9,15.6*,0.7,5.2,0.1,2.7
O=S1(=O)c2c(NCc3ccco3)cccc2Oc2ccccc2CN1Cc1cn(Cc2ccc(C(F)(F)F)cc2)nn1,-8.2,-4.8,0.0,-8.3,-50.4,-29.2,/,/,/,/
COCCNC(=S)N1C[C@H]2CON(C)[C@H]2C[C@H]1c1ccccc1Br,-2.2,12.3,9.4*,0.0,5.5,9.7*,-9.9,-1.6,-2.5,0.6
C[C@@H]1CC=C[C@@H]2[C@H]1C(=O)N(Cc1ccccc1)[C@H]2c1cccc(Br)c1,2.3,11.5,8.6*,0.0,4.4,11.7*,15.7,10.4*,0.4,0.1
Cc1cccc(NC(=O)CCSc2ccccc2)c1C,-2.9,1.9,-2.5,-0.5,0.1,-2.1,/,/,/,/
C/C(=N\N=C(/N)SC1CC(=O)N(c2ccc(Cl)cc2)C1=O)c1cccs1 (configuration not stated),15.4,-41.2,10.8*,0.4,3.4,9.9*,35.2*,17.8*,4.8,5.5
COc1ccc(CNC(=O)C2(CC3CC(c4ccccc4)=NO3)CCN(C(=O)C3(C)CC3)CC2)cc1 (configuration not stated),6.5,0.3,8.7*,0.9,7.2,10.8*,0.7,5.3,-2.4,2.0
O=C(NCC1COc2ccccc2O1)c1ccc(NC(=O)c2cccc(F)c2)cc1 (configuration not stated),0.0,-3.3,0.5,0.1,1.9,1.8,/,/,/,/
CN(CCO)c1cccc2c1S(=O)(=O)N(Cc1cn(Cc3cccc(C(F)(F)F)c3)nn1)Cc1ccccc1O2,-8.7,-14.6,0.8,0.0,-17.4,-13.0,/,/,/,/
C=CCCC(=O)N1CCCC(Cc2cccc(Cl)c2)(C(=O)OCC)C1 (configuration not stated),9.7,-1.5,9.1*,-0.5,1.6,11.6*,-6.0,0.2,-2.7,-6.8
O=C(O)c1ccccc1-c1nc(-c2ccccc2)c(-c2ccccc2)[nH]1,-12.9,-1.6,-1.5,0.4,-39.9,-41.1,/,/,/,/
CC1CC(C)CN(C(=O)COC(=O)COc2ccccc2C#N)C1 (configuration not stated),3.9,0.5,9.7*,0.3,0.9,12.7*,21.6*,10.7*,-6.2,-1.6
COc1ccccc1NC(=O)CN1CCN(CC(=O)Nc2ccc(Cl)c(C(F)(F)F)c2)CC1,7.9,-13.1,2.3,0.4,4.6,1.0,/,/,/,/
COc1ccc(/C=C2/CN(Cc3ccc(OC)cc3OC)C3=N[C@H](c4ccccc4)CC(=O)N32)cc1,-4.2,-9.8,2.4,-1.7,-31.1,-21.8,/,/,/,/
COc1ccc(N=Cc2c(C)[nH][nH]c2=O)cc1,7.2,9.7,8.8*,0.0,8.1,9.9*,12.5,6.9,0.8,1.4
CC1(Cc2ccccc2C#N)C(=O)Nc2ccc(OC(F)(F)F)cc21 (configuration not stated),0.8,-5.4,-1.0,0.1,4.6,-1.7,/,/,/,/
COC(=O)c1cccc(Cn2ccc3ccc(-c4ccc5ccn(C(=O)C6CC6)c5c4)cc32)c1,-42.7,-7.6,-6.8,-7.5,-172.9,-122.4,/,/,/,/
CCOC(=O)c1c(C)[nH]c(C)c1S(=O)(=O)NCCc1sccc1C,5.7,-3.6,9.0*,0.0,-4.1,9.9*,3.7,6.8,-1.0,-2.2
CN1C(C(=O)Nc2cccc(O)c2)=CC(c2cccs2)=NS1(=O)=O,13.1,-15.4,9.7*,-0.9,6.0,10.4*,18.2,7.3,6.6,2.7
COc1ccc(CN(CCN2CCOCC2)C(=O)c2cc(F)ccc2F)cc1OC,-1.8,1.3,2.2,-0.2,3.1,2.3,/,/,/,/
O=C(CSc1ncn[nH]1)Nc1ccc2c(c1)CCC2,11.2,-48.8,8.8*,0.3,12.6*,5.7,10.2,3.9,-4.5,-0.3
